Test results: PubChem BioAssay (Tox21)
Unmarked numbers belong to inactive results. Activity calls are given as the source filed them. Calls follow the shape of the dose curve; as a rule, active = well fitted curve in the direction sought with a large enough effect in the repeat runs; inconclusive = weak or mixed curves; inactive = flat fitted curve, though single readings scatter.

Assay: qHTS assay to test for compound auto fluorescence at 535 nm (green) in HEK293 cells (AID 720680)
Details: green autofluorescence 485/535 nm; series mostly up to 91.3 µM
% is scaled to controls: 0 for no effect and ±100 for the full control effect.

Q: For `CCCCC(=O)O[C@]1(C(=O)CO)[C@H](C)C[C@H]2[C@@H]3CCC4=CC(=O)C=C[C@]4(C)[C@@]3(F)[C@@H](O)C[C@@]21C`, which outcome is on record?
A: inactive

Q: For `CN1[C@@H]2CC[C@H]1CC(OC(=O)c1c[nH]c3ccccc13)C2` (some centres undefined), which outcome is on record?
A: inactive

Q: Which outcome does the source give for `O=C1CCCCC1C1CCCCC1` (centres undefined) here?
A: inactive

Q: For `CC(C)(C)c1ccc(OC(=O)c2ccccc2O)cc1`, which outcome is on record?
A: inactive

Q: For `Cc1cc2c(s1)Nc1ccccc1N=C2N1CCN(C)CC1`, which outcome is on record?
A: inactive

Q: Which outcome does the source give for `CCCCCCCCCC/C=C/C#N` here?
A: inactive

Q: Which outcome does the source give for `O=C1C=CC(=O)O1` here?
A: inactive

Q: With `O=C(O)c1ccccc1Nc1cc(Cl)ccc1C(=O)O` as the compound, how does the outcome read?
A: inactive

Q: For `CCCNC(C)C(=O)Nc1c(C)csc1C(=O)OC` (centres undefined), which fluorescence, % of fluorescein is on record?
A: -0.0722% [at 18.6 µM]

Q: Which outcome does the source give for `O=S(=O)(O)C(F)(F)F` here?
A: inactive

Q: For `CCCCC(CC)COC(=O)COc1cc(Cl)c(Cl)cc1Cl` (centres undefined), which outcome is on record?
A: inactive

Q: With `OCCN(CCO)CCN(CCO)CCO` as the compound, how does the outcome read?
A: inactive

Q: With `C1CSCCS1` as the compound, how does the outcome read?
A: inactive

Q: Which outcome does the source give for `CN1C(=O)CC(c2ccccc2)C1=O` (centres undefined) here?
A: inactive

Q: Which outcome does the source give for `NC1=NCC2c3ccccc3Cc3ccccc3N12` (centres undefined) here?
A: inactive

Q: With `COc1cc(Cl)ccc1Cl` as the compound, how does the outcome read?
A: inactive

Q: With `OCCN1CCN(CCO)CC1` as the compound, how does the outcome read?
A: inactive

Q: Which outcome does the source give for `CCCCCCOc1ccc(N)cc1` here?
A: inactive

Q: Which outcome does the source give for `CC(C)(C)c1cccc(O)c1` here?
A: inactive

Q: With `CC[C@H]1CC[C@H](NCc2cc3c(cc2OC)[C@H]2C[C@H]2C(=O)N3C)[C@H](c2ccccc2)N1` as the compound, how does the outcome read?
A: inactive

Q: Which outcome does the source give for `CCCCC1CCC(=O)O1` (centres undefined) here?
A: inactive

Q: Which outcome does the source give for `O=C(C(Cl)Cl)N1CCOC12CCCCC2` here?
A: inactive

Q: For `CCC(=O)c1ccc2c(c1)N(CCCN(C)C)c1ccccc1S2`, which outcome is on record?
A: inactive

Q: Which outcome does the source give for `Oc1ccccc1C=NCc1ccccc1` here?
A: inactive
